Activity calls are given as the source filed them.

Assay [1] has as its system Plasmodium falciparum Sir2 (PF13_0152, Sir2A). Put plainly: Plasmodium falciparum Sir2A binding compounds – biochemical, small-molecule microarray, 635 nm fluorescence, primary screen (AID 1098).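 Note: score merges spot fluorescence intensity with its signal-to-noise ratio.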 The following applies: fluorescence 635 nm, higher = more signal.
Assay [2] can be described thus: probe aDKK1 binding to arrayed compounds – biochemical, biotinylated probe, 635/667 nm fluorescence, primary screen (AID 1099).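 Note: score merges 667nm spot fluorescence with signal to noise across triplicate slides; reference of the scale not given here.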 As to conditions: small-molecule microarray, higher = more signal.
Assay [3] can be described thus: probe aCHRDL2 binding to arrayed compounds – biochemical, biotinylated probe, 635/667 nm fluorescence, primary screen (AID 1100). As to conditions: small-molecule microarray, higher = more signal.
Assay [4] can be described thus: change in splice reporter luminescence, either direction, cell-based, HEK293, spliceosome inhibition project, primary screen (AID 1101).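 Note: HEK293 cells carrying a splicing-competent luciferase reporter gene; test concentration not given here.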 The following applies: HEK293 splicing luciferase reporter, 24 h, higher = more signal, called active from +8 up or from −8 down.
The target in assay [5] is Fibroblast growth factor 10 (Homo sapiens) (UniProt O15520). Put plainly: compounds binding fibroblast growth factor 10 – biochemical, small-molecule microarray, 635 nm fluorescence, primary screen (AID 1102). As to conditions: FGF10 binding, fluorescence 635 nm, higher = more signal.
Assay [6] has as its system glycogen synthase kinase-3 (GSK3A per assay name; protocol says GSK3B). Put plainly: compounds binding glycogen synthase kinase-3 – biochemical, small-molecule microarray, 635 nm fluorescence, GSK3A, primary screen (AID 1103). Note: the record names both GSK3A and GSK3B. The following applies: fluorescence 635 nm, higher = more signal.
Assay [7] deals with Epidermal growth factor receptor (Homo sapiens) (UniProt P00533). The assay is described as follows: compounds binding epidermal growth factor receptor – biochemical, small-molecule microarray, 635 nm fluorescence, primary screen (AID 1104).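 Note: score merges 667 nm emission intensity with spot signal to noise over triplicate slides.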 The following applies: EGFR binding, higher = more signal.
For assay [8], the target named is Follistatin-related protein 3 (Homo sapiens) (UniProt O95633). The assay is described as follows: compounds binding follistatin-related protein 3 – biochemical, small-molecule microarray, 635 nm fluorescence, primary screen (AID 1105).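 Note: score merges emission near 667 nm and signal to noise per printed spot across three slides.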 As to conditions: FSTL3 binding, higher = more signal.
Assay [9] has as its target Dickkopf-related protein 1 (Homo sapiens) (UniProt O94907). Put plainly: small molecules binding DKK1 protein – biochemical, small-molecule microarray, 635 nm fluorescence scan, primary screen (AID 1106).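 Note: score merges emission near 667 nm with signal to noise over three replicate slides.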 As to conditions: higher = more signal.
The test system of assay [10] is Inhibin beta A chain (activin A). The assay is described as follows: small molecules binding activin A – biochemical, small-molecule microarray, 635 nm fluorescence scan, primary screen (AID 1107).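 Note: mouse activin A protein probed at 4.33 µg/mL on printed slides; score merges bound-protein fluorescence near 667 nm with spot signal-to-noise.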 As to conditions: INHBA, higher = more signal.

Chain of Fibroblast growth factor 10 (Homo sapiens) (O15520 whole entry, looked up): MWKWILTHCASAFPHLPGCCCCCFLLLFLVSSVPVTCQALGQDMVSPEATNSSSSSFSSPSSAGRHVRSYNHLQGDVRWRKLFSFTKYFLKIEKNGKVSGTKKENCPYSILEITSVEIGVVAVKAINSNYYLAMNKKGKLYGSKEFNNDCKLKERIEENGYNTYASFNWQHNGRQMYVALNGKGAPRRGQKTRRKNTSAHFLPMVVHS
Chain of Epidermal growth factor receptor (Homo sapiens) (P00533 whole entry, looked up): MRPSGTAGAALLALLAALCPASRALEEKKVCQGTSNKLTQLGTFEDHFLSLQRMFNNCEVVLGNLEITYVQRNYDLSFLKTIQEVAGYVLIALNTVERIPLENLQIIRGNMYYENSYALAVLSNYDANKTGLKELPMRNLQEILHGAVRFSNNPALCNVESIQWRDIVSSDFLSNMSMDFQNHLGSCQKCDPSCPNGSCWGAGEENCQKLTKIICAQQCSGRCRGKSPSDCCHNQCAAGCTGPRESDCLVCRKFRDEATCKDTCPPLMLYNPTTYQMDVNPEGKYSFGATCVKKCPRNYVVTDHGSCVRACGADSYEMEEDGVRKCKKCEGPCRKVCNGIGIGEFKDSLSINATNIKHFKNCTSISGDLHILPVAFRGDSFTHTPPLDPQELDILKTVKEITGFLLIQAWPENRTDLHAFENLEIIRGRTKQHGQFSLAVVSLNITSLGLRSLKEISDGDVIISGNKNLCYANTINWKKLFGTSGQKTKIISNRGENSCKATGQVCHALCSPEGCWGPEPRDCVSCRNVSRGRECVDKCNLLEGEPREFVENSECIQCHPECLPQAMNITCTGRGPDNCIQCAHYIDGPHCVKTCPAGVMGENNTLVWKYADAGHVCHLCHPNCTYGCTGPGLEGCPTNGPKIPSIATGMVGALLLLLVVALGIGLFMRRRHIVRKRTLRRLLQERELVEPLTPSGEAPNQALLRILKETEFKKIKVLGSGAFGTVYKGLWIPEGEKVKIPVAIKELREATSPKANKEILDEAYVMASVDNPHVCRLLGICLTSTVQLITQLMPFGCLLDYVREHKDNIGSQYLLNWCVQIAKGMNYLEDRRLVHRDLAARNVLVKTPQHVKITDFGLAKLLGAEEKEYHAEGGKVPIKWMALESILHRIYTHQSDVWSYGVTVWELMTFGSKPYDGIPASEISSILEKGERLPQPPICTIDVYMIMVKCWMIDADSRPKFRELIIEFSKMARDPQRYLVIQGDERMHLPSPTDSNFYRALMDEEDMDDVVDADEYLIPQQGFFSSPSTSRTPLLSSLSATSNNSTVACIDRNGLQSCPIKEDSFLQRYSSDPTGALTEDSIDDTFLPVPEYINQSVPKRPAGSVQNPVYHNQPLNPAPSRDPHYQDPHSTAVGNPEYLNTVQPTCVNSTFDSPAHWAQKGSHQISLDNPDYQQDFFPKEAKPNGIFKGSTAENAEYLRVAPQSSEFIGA
Chain of Dickkopf-related protein 1 (Homo sapiens) (O94907 whole entry, looked up): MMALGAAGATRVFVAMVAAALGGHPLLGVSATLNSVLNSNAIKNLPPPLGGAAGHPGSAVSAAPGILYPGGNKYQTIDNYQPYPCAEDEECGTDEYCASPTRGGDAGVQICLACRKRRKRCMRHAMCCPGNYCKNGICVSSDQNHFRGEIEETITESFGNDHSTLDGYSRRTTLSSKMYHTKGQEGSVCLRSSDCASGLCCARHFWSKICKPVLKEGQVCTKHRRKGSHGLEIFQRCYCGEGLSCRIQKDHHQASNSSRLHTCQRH
Chain of Follistatin-related protein 3 (Homo sapiens) (O95633 whole entry, looked up): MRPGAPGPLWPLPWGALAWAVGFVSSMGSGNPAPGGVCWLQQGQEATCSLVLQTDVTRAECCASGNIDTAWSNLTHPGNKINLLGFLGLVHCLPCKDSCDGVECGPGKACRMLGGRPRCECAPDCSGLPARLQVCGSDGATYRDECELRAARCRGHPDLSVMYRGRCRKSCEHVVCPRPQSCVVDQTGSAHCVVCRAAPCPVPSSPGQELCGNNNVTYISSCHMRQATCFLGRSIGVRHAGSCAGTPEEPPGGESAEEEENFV

Turning to `C=CCNC(=O)[C@H]1[C@@H]2C(=O)O[C@@H](c3ccccc3)[C@@H](c3ccccc3)N2[C@@H](c2ccc(O)cc2)[C@]12C(=O)Nc1ccc(C#CC3(O)CCCCCC3)cc12`, the composite z-score is 1.38 in assay [1]; 0.0898 in [2]; 0.105 in assay [3]; 0.155 in [5]; 0.373 in assay [6]; -0.612 in assay [7]. For the same compound, the composite z-score in assay [8] was -0.0182; in [9], 0.0926; in assay [10], 0.697. Also, in [4], the z-score was 0.558 (inactive).
In the case of `O[C@@H](Cc1ccccc1)[C@@H](/C=C/C1CC1)N(CC#Cc1ccccc1)Cc1cccc(Cl)c1`, the composite z-score in assay [1] is -0.546; in assay [2], 0.232; in assay [3], 1.34; in assay [5], -1.72; in assay [6], -1.01; in assay [7], -1.69. For the same compound, the composite z-score in assay [8] is -1.54; in assay [9], -1.49; in [10], 0.285. For the same compound, the z-score in [4] was -1.61 (inactive).
Turning to `COC(=O)CCCCCCC(=O)Nc1ccc(NC(=O)CCCC[P+](c2ccccc2)(c2ccccc2)c2ccccc2)cc1`, the composite z-score in assay [1] was 0.5; in assay [2] it was -0.238; in assay [3], -0.842; in [5], 1.38; in assay [6], 0.686; in assay [7], 0.758. Further, the results for the composite z-score in [8], in assay [9] and in assay [10] were 0.955, 1.16 and 0.59, respectively. For the same compound, the z-score in assay [4] is -0.186 (inactive).
Turning to `O=C(N1CCCCC1)[C@@]1(CCS(=O)(=O)c2ccccc2)COC(c2ccc(OCCCO)cc2)=N1`, the composite z-score is 1.38 in assay [1]; 1.12 in assay [2]; 1.21 in assay [3]; 0.96 in assay [5]; 1.02 in [6]; -0.075 in assay [7]. The composite z-score turned out to be 0.348 in assay [8], 0.495 in assay [9] and 1.21 in [10]. In addition, the z-score in assay [4] was 1.74 (inactive).
Regarding `C=CCC(OC(C)=O)[C@@H]1[C@@H](N(Cc2ccc(-c3cccc(C(F)(F)F)c3)o2)C(=O)c2ccc(-c3ccccc3)cc2)c2cc(OCCCO)ccc2N1C(=O)c1ccc2ccccc2n1` (stereo not given in full), the composite z-score was -0.219 in assay [1]; 0.148 in assay [2]; 0.202 in [3]; 0.129 in [5]; -0.587 in assay [6]; -0.049 in [7]. Further, the composite z-score in assay [8] is 0.472; in [9] it was -0.0126; in assay [10], 1.28. The z-score in assay [4] is 0.39 (inactive).
With `CCCC[C@@H]1C[C@H]1[C@@H](NC(=O)c1cccs1)c1ccc(C(F)(F)F)cc1`, the composite z-score in assay [1] is 0.0819; in [2] it was 0.0202; in assay [3], 0.549; in assay [5], -0.609; in assay [6], -0.776; in assay [7], -0.507. Further, the composite z-score was -0.152 in assay [8], -0.0222 in assay [9] and 1.09 in assay [10]. Besides, the z-score in assay [4] is 0.101 (inactive).
Turning to `COCCOC(=O)N1C(=O)[C@@]2(c3cc(C#CC4=CCCCC4)ccc31)[C@H](c1ccc(O)cc1)N1[C@H](c3ccccc3)[C@H](c3ccccc3)OC(=O)[C@H]1[C@@H]2C(=O)N1CCN(c2ncccn2)CC1`, the composite z-score is -0.0148 in assay [1]; -0.222 in assay [2]; 0.649 in [3]; -0.769 in assay [5]; -0.858 in assay [6]; -1.04 in assay [7]. Further, the composite z-score was -1.85 in assay [8], -1.22 in assay [9] and -0.918 in assay [10]. In addition, the z-score in assay [4] was -0.297 (inactive).
As to `CC(C)OC(=O)C=C1C[C@@H](c2ccc(C(F)(F)F)cc2)O[C@@H](c2ccc(C(F)(F)F)cc2)O1`, the composite z-score was 1.12 in [1]; 0.164 in [2]; 0.492 in assay [3]; 0.158 in [5]; 0.485 in assay [6]; -0.765 in assay [7]. The composite z-score is 0.0144 in assay [8], -0.899 in [9] and -0.522 in [10]. The z-score in assay [4] is -1.55 (inactive).
Regarding `COc1ccc([Si](C)(C)[C@@H]2[C@@H](CC(=O)N(CCO)Cc3ccccc3)O[C@]3(C(=O)N(Cc4cccc(N5C(=O)c6cccc7cccc5c67)c4)c4ccccc43)[C@H]2C)cc1`, the composite z-score is 1.5 in [1]; -0.277 in assay [2]; 0.246 in assay [3]; 0.0691 in assay [5]; -0.727 in assay [6]; 0.412 in [7]. Further, the composite z-score in assay [8] was determined as 1.4; in assay [9], 0.816; in [10], 0.539. The z-score in assay [4] was -1.11 (inactive).
On to `COc1ccc(NC(=O)O[C@H]2[C@H](OC(=O)Nc3ccccc3)[C@@H](OC(=O)Nc3ccccc3)[C@@H](OC)O[C@@H]2CO)cc1`, for which the composite z-score in [1] turned out to be 1.55; in assay [2], 0.25; in assay [3], 0.39; in assay [5], 1.5; in assay [6] it was 1.31; in assay [7], 0.0729. For the same compound, the values for the composite z-score in assay [8], in assay [9] and in assay [10] were 0.83, 0.396 and 0.385, respectively. For the same compound, the z-score in assay [4] is -1.67 (inactive).
Regarding `CC(C)(C)N1CC=CC23O[C@@H]4C=CCOC(=O)[C@@H]4[C@H]2C(=O)N(CCCCCCO)[C@@H]3C1=O` (stereo not given in full), the composite z-score in [1] is 1.09; in assay [2] it was -0.102; in [3], 0.65; in assay [5] it was -1.59; in [6], -0.708; in assay [7], -1.04. Moreover, the composite z-score is -1.34 in assay [8], -1.34 in assay [9] and 0.294 in [10]. Further, the z-score in assay [4] is 0.804 (inactive).
`CC(C)N1CC=CC23O[C@@H]4C=CCOC(=O)[C@@H]4[C@H]2C(=O)N(CCCO)[C@@H]3C1=O` (stereo not given in full): the composite z-score was 1.95 in assay [1]; -0.286 in assay [2]; 0.627 in assay [3]; -0.0827 in assay [5]; 0.0274 in assay [6]; -0.42 in assay [7]. Besides, the composite z-score is -0.123 in assay [8], -0.74 in assay [9] and 0.929 in [10]. Also, in assay [4], the z-score is -3 (inactive).
With `CC(CO)N1C(=O)[C@@H]2[C@H]3C(=O)OCC=C[C@H]3OC23C=CCN(C(C)(C)C)C(=O)[C@@H]13` (stereo not given in full), the composite z-score in assay [1] was 0.115; in [2], -0.323; in assay [3], 0.129; in assay [5] it was -0.0566; in assay [6], -0.764; in assay [7], -1.14. In addition, the figures for the composite z-score in [8], in assay [9] and in [10] were -0.205, -0.496 and -0.197, respectively. Besides, the z-score in assay [4] was 0.74 (inactive).
In the case of `COc1ccc([Si](C)(C)[C@H]2[C@H](CC(=O)N(CCO)Cc3ccccc3)O[C@@]3(C(=O)N(Cc4cccc(N5CCOC5=O)c4)c4ccccc43)[C@@H]2C)cc1`, the composite z-score in assay [1] is 1.18; in [2], -0.21; in [3] it was 0.0284; in [5], 0.0549; in assay [6], 0.616; in assay [7] it was 0.232. Also, the composite z-score is 0.324 in assay [8], 0.179 in assay [9] and 0.81 in assay [10]. Moreover, the z-score in assay [4] was -2.44 (inactive).
Regarding `CC(CO)N1C(=O)[C@@H]2[C@H]3C(=O)OCC=C[C@H]3OC23C=CCN(CCN2CCOCC2)C(=O)[C@@H]13` (stereo not given in full), the composite z-score is 1.12 in assay [1]; -0.373 in [2]; -0.646 in assay [3]; -0.199 in assay [5]; 0.248 in assay [6]; -0.101 in assay [7]. Besides, the composite z-score in assay [8] came out at 0.152; in assay [9], 0.439; in [10], 0.777. The z-score in assay [4] was 0.497 (inactive).
As to `O=C1C2C=CC(C(O)c3ccc(F)cc3)N(n3cnnc3)C2C(=O)N1Cc1ccccc1` (stereo not given), the composite z-score in [1] was -0.284; in assay [2], 0.158; in assay [3] it was 0.384; in assay [5] it was -0.429; in assay [6], -0.858; in [7], -0.273. Moreover, the values for the composite z-score in [8], in assay [9] and in [10] were -0.0469, -0.44 and 1.12, respectively. For the same compound, the z-score in [4] was -0.284 (inactive).

The values are drawn from PubChem BioAssay.
